Among the data in the antibiotic and cytotoxicity screens of Wong et al. (2023) are cytotoxicity call values, retold here.

The whole screen tested about 39,000 compounds, of which about 1,500 (3.8%) were called active. This is one part of a sample in which actives are shown more often than they occur.

This assay relates to HSkMC (human skeletal muscle cells). The assay is described as follows: cytotoxicity call (relative viability < 0.9). The settings on record: 10 µM.
On to `CC(C)=CCC[C@](C)(O[C@@H]1O[C@H](CO[C@@H]2OC[C@@H](O)[C@H](O)[C@H]2O)[C@@H](O)[C@H](O)[C@H]1O)[C@H]1CC[C@]2(C)[C@@H]1[C@H](O)C[C@@H]1[C@@]3(C)CC[C@H](O[C@@H]4O[C@H](CO)[C@@H](O)[C@H](O)[C@H]4O)C(C)(C)[C@@H]3CC[C@]12C`, for which the cytotoxicity call was “inactive”. To `COc1ccc(CN(C)C[C@H]2Oc3ccc(NS(=O)(=O)c4cn(C)cn4)cc3CC(=O)N([C@H](C)CO)C[C@@H]2C)cc1` belongs “inactive”. The result for `C[C@H](CO)N1C[C@H](C)[C@H](CN(C)S(=O)(=O)c2ccccc2)Oc2c(NC(=O)C3CCOCC3)cccc2C1=O` reads “inactive”; that for `Cc1noc(C)c1S(=O)(=O)N(C)C[C@@H]1Oc2ccc(NC(=O)C3CC3)cc2CC(=O)N([C@@H](C)CO)C[C@H]1C`, “inactive”; that for `CO[C@H]1O[C@H](CO)[C@@H](OC(=O)Nc2cccc(F)c2)[C@@H]2OC(=O)[C@H](Cc3cccc(Br)c3)C/C=C/C[C@@H](Cc3cccc(Br)c3)C(=O)O[C@@H]12`, “inactive”. The result for `C[C@@H]1CN([C@H](C)CO)C(=O)c2cccc(NC(=O)Nc3cccc4ccccc34)c2O[C@@H]1CN(C)C(=O)NC1CCCCC1` reads “inactive”; that for `COc1ccc(S(=O)(=O)N2C[C@@H](O)COC[C@@H]3O[C@H](CC(=O)NCCCN4CCOCC4)CC[C@H]32)cc1`, “inactive”.

In the case of `C[C@H](CO)N1C[C@H](C)[C@H](CN(C)C(=O)Nc2cccc3ccccc23)Oc2c(NS(=O)(=O)c3ccc(Cl)cc3)cccc2C1=O`, the cytotoxicity call is “inactive”. The result for `CC(C)NC(=O)N(C)C[C@@H]1Oc2ccc(NC(=O)C3CCCCC3)cc2C(=O)N([C@@H](C)CO)C[C@H]1C` reads “inactive”; that for `C[C@@H]1CN([C@H](C)CO)C(=O)Cc2cc(NC(=O)Nc3ccc(F)cc3)ccc2O[C@@H]1CN(C)CC1CCCCC1`, “active”; that for `C[C@@H]1CN([C@@H](C)CO)C(=O)c2cc(NC(=O)Nc3cccc4ccccc34)ccc2O[C@@H]1CN(C)C(=O)Nc1ccc(F)cc1`, “inactive”. To `C=C(C)C1CCC2(C(=O)O)CCC3(C)C(CCC4C5(C)CCC(O)C(C)(C)C5CCC43C)C12` (stereo not given) belongs “inactive”; to `CCCn1c(=O)[nH]c(=O)c2[nH]cnc21`, “inactive”. The result for `C[C@@H]1CN([C@@H](C)CO)C(=O)c2cc(NS(C)(=O)=O)ccc2O[C@@H](C)CCCCO[C@@H]1CN(C)S(=O)(=O)c1cccs1` reads “inactive”.

In the case of `C[C@@H]1CCCCO[C@@H](CN(C)S(=O)(=O)c2ccc(Cl)cc2)[C@H](C)CN([C@@H](C)CO)C(=O)c2cc(NS(=O)(=O)c3cccs3)ccc2O1`, the cytotoxicity call was “inactive”. For the molecule `COc1cccc(S(=O)(=O)N2C[C@H](O)COC[C@@H]3O[C@@H](CC(=O)NCCCN4CCOCC4)CC[C@H]32)c1`, the cytotoxicity call was “inactive”.

For the molecule `C[C@@H]1CN([C@H](C)CO)C(=O)c2cc(NC(=O)Nc3ccccc3)ccc2O[C@@H]1CN(C)Cc1ccc(-c2ccccc2)cc1`, the cytotoxicity call was “inactive”. To `C[C@H]1CN([C@@H](C)CO)C(=O)Cc2cc(NC(=O)Nc3cccc4c3CCCC4)ccc2O[C@H]1CN(C)S(=O)(=O)c1ccc(Oc2ccccc2)cc1` belongs “inactive”; to `CC[C@@H]1/C=C(\C)C[C@H](C)C[C@H](OC)[C@H]2O[C@@](O)(C(=O)C(=O)N3CCCC[C@H]3C(=O)O[C@H](/C(C)=C/[C@@H]3CC[C@H](Cl)[C@H](OC)C3)[C@H](C)[C@@H](O)CC1=O)[C@H](C)C[C@@H]2OC`, “inactive”.

`C[C@@H]1CN([C@@H](C)CO)C(=O)Cc2cc(NC(=O)Nc3cccc4ccccc34)ccc2O[C@@H]1CN(C)Cc1ccc2c(c1)OCO2`: the cytotoxicity call was “inactive”.

As for `C[C@H](CO)N1C[C@H](C)[C@@H](CN(C)S(=O)(=O)c2ccc(-c3ccccc3)cc2)OCc2cn(nn2)CCCC1=O`, the cytotoxicity call is “inactive”.

`COCC(=O)Nc1ccc2c(c1)CC(=O)N2`: the cytotoxicity call is “inactive”.

Turning to `CCS(=O)(=O)N1C[C@]2(CN(C2)C(=O)Nc2ccc3c(c2)OCO3)c2c(n(c3cc(ccc23)OC)C)[C@H]1CO`, the cytotoxicity call is “inactive”. The result for `COc1cccc(S(=O)(=O)N(C)C[C@@H]2Oc3ncc(C#CCN(C)C)cc3C(=O)N([C@H](C)CO)C[C@@H]2C)c1` reads “inactive”; that for `C[C@@H]1CN([C@H](C)CO)C(=O)c2cc(NC(=O)C3CCCCC3)ccc2O[C@@H](C)CCCCO[C@H]1CN(C)S(=O)(=O)c1cccs1`, “inactive”; that for `C[C@@H]1CCCCO[C@@H](CN(C)S(C)(=O)=O)[C@@H](C)CN([C@H](C)CO)C(=O)c2cc(NC(=O)CCCN(C)C)ccc2O1`, “inactive”.

For `COc1ccc(NC(=O)Nc2ccc3c(c2)C(=O)N([C@@H](C)CO)C[C@H](C)[C@@H](CN(C)Cc2ccc(Cl)c(Cl)c2)OCCCC[C@@H](C)O3)cc1`, the cytotoxicity call is “inactive”.

As to `CCC(=O)Nc1nc2[nH]c(COC)cc(=O)n2n1`, the cytotoxicity call was “inactive”. Turning to `C[N+](C)(C)CCCCCC[N+](C)(C)C.[Br-].[Br-]`, the cytotoxicity call is “inactive”.

`C[C@@H]1CCCCO[C@@H](CN(C)CC2CCCCC2)[C@@H](C)CN([C@@H](C)CO)C(=O)c2cc(NC(=O)Nc3ccc(F)cc3)ccc2O1`: the cytotoxicity call is “inactive”. Take `COc1cccc(C#Cc2ccc3c(c2)O[C@@H](CN(C)C(=O)c2ccccn2)[C@H](C)CN([C@@H](C)CO)S3(=O)=O)c1`: the cytotoxicity call was “inactive”. The result for `CC(C)NC(=O)Nc1ccc2c(c1)CC(=O)N([C@@H](C)CO)C[C@@H](C)[C@@H](CN(C)C(=O)NC1CCCCC1)O2` reads “inactive”; that for `C=CC[C@H](CC(=O)N(CCO)Cc1ccccc1)C(=O)N[C@@H](COC(=O)[C@H](CC=C)CC(=O)OC(C)(C)C)Cc1c[nH]c2ccccc12`, “inactive”; that for `Cc1cc(C)c(N(Cc2ccccc2)S(=O)(=O)c2ccc(OCCNC(=O)c3cc4ccccc4o3)cc2)c(C(=O)NO)c1`, “active”. To `CS(=O)(=O)N1CCc2c(-c3cnc(N)nc3)nc(N3CCOCC3)nc21` belongs “active”; to `C[C@@H]1CN([C@@H](C)CO)C(=O)c2cc(NC(=O)NC3CCCCC3)ccc2O[C@@H](C)CCCCO[C@H]1CN(C)C(=O)CCC(F)(F)F`, “inactive”; to `C[C@H]1CCCCO[C@@H](CN(C)CC2CCCCC2)[C@@H](C)CN([C@@H](C)CO)C(=O)c2cc(NC(=O)Nc3ccc4c(c3)OCO4)ccc2O1`, “active”. To `C[C@H](CO)N1C[C@H](C)[C@@H](CN(C)C(=O)c2ccccc2)OCCCC[C@H](C)Oc2ccc(NC(=O)Nc3ccccc3)cc2C1=O` belongs “inactive”; to `COc1ccccc1NC(=O)N(C)C[C@@H]1OCc2ccccc2-c2c(n(C)c3ccccc23)C(=O)N([C@@H](C)CO)C[C@H]1C`, “inactive”; to `C[C@@H]1CN([C@@H](C)CO)C(=O)c2cccc(NC(=O)Nc3cccc4ccccc34)c2O[C@H]1CN(C)C(=O)Nc1ccccc1`, “active”. With `O=C(C[C@@H]1CC[C@H]2NC[C@H](O)COC[C@@H]2O1)NCCN1CCCC1`, the cytotoxicity call was “inactive”. To `C[C@H](CO)N1C[C@H](C)[C@@H](CN(C)Cc2ccc(C(F)(F)F)cc2)Oc2c(NC(=O)Nc3ccc(F)cc3)cccc2C1=O` belongs “inactive”; to `COc1ccccc1-c1cccc(-c2nc(C(=O)NCc3ccncc3)cc3c2[C@@H](CCO)N([S@](=O)C(C)(C)C)C3)c1`, “inactive”; to `C[C@@H]1CN([C@H](C)CO)C(=O)Cc2cc(NC(=O)Nc3ccc(F)cc3)ccc2O[C@H]1CN(C)CC1CCCCC1`, “inactive”. Take `C[C@H]1CN([C@@H](C)CO)C(=O)c2cccc(NC(=O)Nc3ccc(C(F)(F)F)cc3)c2O[C@H]1CN(C)Cc1ccc(-c2ccccc2)cc1`: the cytotoxicity call was “inactive”.

Turning to `C[C@@H]1CN([C@H](C)CO)C(=O)c2cc(NS(=O)(=O)c3cn(C)cn3)ccc2O[C@@H]1CN(C)Cc1ccc(C(=O)Nc2ccccc2N)cc1`, the cytotoxicity call was “inactive”. Consider `O=C(C[C@@H]1CC[C@H]2[C@@H](COC[C@H](O)CN2C(=O)c2ccccc2)O1)N1CCOCC1`, for which the cytotoxicity call is “inactive”.

Regarding `COc1cccc(NC(=O)N(C)C[C@H]2OCc3ccccc3-c3c(n(C)c4ccccc34)C(=O)N([C@H](C)CO)C[C@H]2C)c1`, the cytotoxicity call was “inactive”. Regarding `O=C(N[C@H](NC(=S)Nc1ccc(F)c([N+](=O)[O-])c1)C(Cl)(Cl)Cl)C(c1ccccc1)c1ccccc1`, the cytotoxicity call was “active”. The result for `Cc1ccc(-n2nc(C(C)(C)C)cc2NC(=O)Nc2ccc(OCCN3CCOCC3)c3ccccc23)cc1` reads “active”; that for `C[C@H](CO)N1C[C@H](C)[C@H](CN(C)C(=O)Nc2ccc(C(F)(F)F)cc2)Oc2c(NC(=O)Nc3ccc(C(F)(F)F)cc3)cccc2C1=O`, “active”; that for `C[C@@H]1CN([C@H](C)CO)C(=O)c2cc(NC(=O)Nc3ccc(C(F)(F)F)cc3)ccc2O[C@@H](C)CCCCO[C@H]1CN(C)Cc1ccc(C(=O)O)cc1`, “inactive”. For the molecule `CCOc1ccc(C(=O)Nc2ccc(N3CCN(C(=O)c4cccs4)CC3)c(Cl)c2)cc1Br`, the cytotoxicity call is “inactive”. To `COc1ccc(S(=O)(=O)N(C)C[C@@H]2Oc3ccc(NC(=O)Nc4c(C)noc4C)cc3CC(=O)N([C@@H](C)CO)C[C@H]2C)cc1` belongs “inactive”. The result for `C[C@@H]1CCCCO[C@H](CN(C)Cc2ccc(Cl)c(Cl)c2)[C@H](C)CN([C@@H](C)CO)C(=O)c2cc(NS(=O)(=O)c3ccc(F)cc3)ccc2O1` reads “active”; that for `COc1ccc(C(=O)CC(=O)c2ccc(C(C)(C)C)cc2)cc1`, “active”; that for `C[C@H](CO)N1C[C@H](C)[C@H](CN(C)CC2CCCCC2)Oc2ccc(NC(=O)Cn3cnnn3)cc2C1=O`, “inactive”. The result for `C[C@@H]1CN([C@H](C)CO)C(=O)c2cc(NC(=O)Nc3ccc(F)cc3)ccc2O[C@@H](C)CCCCO[C@@H]1CN(C)CC1CCCCC1` reads “active”.

For `COc1ccc(C#Cc2cccc(-c3nc(C(=O)N4CCN(Cc5ccccc5)CC4)cc4c3[C@H](CCO)N(S(=O)C(C)(C)C)C4)c2)cc1OC` (stereo not given in full), the cytotoxicity call was “inactive”.

For `C[C@H]1CC=CC[C@H](c2ccc3c(c2)OCO3)NC(=O)[C@@H](Cc2ccccc2)N(C)C(=O)c2ccccc2O1`, the cytotoxicity call was “active”.

As to `COc1ccc(S(=O)(=O)Nc2ccc3c(c2)C(=O)N([C@H](C)CO)C[C@H](C)[C@H](CN(C)C(=O)NC2CCCCC2)OCCCC[C@H](C)O3)cc1`, the cytotoxicity call is “inactive”.

For `O=C1C=CC(O)(/C=C/C(=O)O[C@@H]2[C@@H](O)[C@H](Oc3ccc(O)cc3)O[C@H](CO)[C@H]2O)C=C1`, the cytotoxicity call is “inactive”. To `Cc1ccc(S(=O)(=O)N(C)C[C@H]2Oc3ccc(NC(=O)Nc4ccc(C(F)(F)F)cc4)cc3CC(=O)N([C@@H](C)CO)C[C@H]2C)cc1` belongs “active”. The result for `O=C(C[C@@H]1CC[C@@H](NC(=O)Cc2ccccn2)[C@H](CO)O1)NCCc1ccncc1` reads “inactive”; that for `C[C@H]1CN([C@@H](C)CO)S(=O)(=O)c2ccc(-c3cccnc3)cc2O[C@@H]1CN(C)C(=O)c1cccc(F)c1`, “inactive”.
